Drawing on PubChem BioAssay AID894 (National Center for Advancing Translational Sciences (NCATS), 2007), this text covers activity change, negative = inhibition and Potency for 59 compounds.

Molecules are shown by their SMILES. Where “and” joins values, the source holds several entries; their conditions need not be identical. Equal entries are not always repeated. The campaign covered roughly 150,000 compounds. About 6,500 (4.3%) were called active. About 12% were inconclusive and are not listed. Calls come from the whole dose curve; as a rule, active = well fitted inhibition curve with a large enough effect (not every such curve was filed as active); inconclusive = small, poorly fitted or top-dose-only effect, or another doubt; inactive = no such curve, though single readings can be large or run the other way. What follows is part of a selection rich in actives, with near analogues and random picks from the rest. A structure can be active in one record and inactive in another.
% is set by controls: 0 for no effect and ±100 for the full control effect; potency is the fitted concentration of half-maximal effect.

Chain of 15-hydroxyprostaglandin dehydrogenase [NAD(+)] (Homo sapiens) (P15428 whole entry, looked up): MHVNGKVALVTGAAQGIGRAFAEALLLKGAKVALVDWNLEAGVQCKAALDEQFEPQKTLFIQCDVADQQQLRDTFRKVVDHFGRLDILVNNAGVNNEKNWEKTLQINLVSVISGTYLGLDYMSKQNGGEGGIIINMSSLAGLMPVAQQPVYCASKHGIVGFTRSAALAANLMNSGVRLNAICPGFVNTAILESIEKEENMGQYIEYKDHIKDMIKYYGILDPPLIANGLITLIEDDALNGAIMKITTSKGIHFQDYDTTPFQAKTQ

This experiment concerns the target 15-hydroxyprostaglandin dehydrogenase [NAD(+)] (Homo sapiens) (UniProt P15428). As to the kind of experiment: qHTS Assay for Inhibitors of HPGD (15-Hydroxyprostaglandin Dehydrogenase). The following applies: purified HPGD, NADH fluorescence kinetic, PGE2 substrate; activity change, negative = inhibition: hits give low values. An outline of the steps: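 NADH formation kinetics: reaction with 30 uM PGE2 and 1 mM NAD+ (final), 20 nM enzyme, Tris-HCl pH 8 with Tween 20, after 15 min compound preincubation at room temperature. Fluorescence change, last versus first of five reads.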
In the case of `CC(NC(=O)CCC(=O)N1CCN(S(=O)(=O)c2ccc(Cl)cc2)CC1)c1ccccc1` (stereo not given), the activity change, negative = inhibition is -5.29% (inactive). With `O=C(c1cccc2ccccc12)N1CCN(c2ccccc2F)CC1`, the activity change, negative = inhibition was -14.2% (inactive). On the same count and under the same terms, to `O=C(O)c1cccc(N2C(=O)Nc3ccccc3N2O)c1` belongs -2.37% (inactive); to `O=C(CCn1c(SCC(=O)c2ccccc2)nc2ccccc2c1=O)NCc1ccc(F)cc1`, -4.59% (inactive). In the case of `O=C(NC1CC1)c1ccc2c(c1)NC(=O)c1ccccc1S2`, the Potency was 20 µM (active).

For `Cc1ccc(C(=O)CNc2ccc(F)cc2)cc1`, the activity change, negative = inhibition is -25.3% (inactive). For `Cc1ccc2nc(SCc3nnc(-c4ccccc4[N+](=O)[O-])o3)c(C#N)cc2c1`, the Potency was 1 µM (active). As for `CN(c1ccc(C(=O)N2CCc3ccccc3C2)cc1)S(C)(=O)=O`, the Potency is 14.1 µM (active). Take `C/C(=N\NC(=O)c1ccc(NS(=O)(=O)c2cccs2)cc1)c1ccc2ccccc2c1`: the activity change, negative = inhibition is -21.6% (inactive).

With `COC(=O)C(NC(=O)c1ccc(OC)cc1)(Nc1ncc(S(=O)(=O)c2ccc([N+](=O)[O-])cc2)s1)C(F)(F)F` (stereo not given), the Potency is 15.8 µM (active). For the compound `COc1ccc(-c2nc3c(c4c2C[C@H](c2ccccc2)OC4)CN(C(=O)C2CC2)CC3)c(C)c1`, the activity change, negative = inhibition is -7.07% (inactive). For `O=C(NCc1ccccc1Cl)C1CCC(CNc2c(N3CCCCC3)c(=O)c2=O)CC1` (stereo not given), the Potency is 12.6 µM (active). Take `CCCCCC(O)c1cccc(OCc2ccc3ccccc3n2)c1` (stereo not given): the Potency is 14.1 µM (active); the activity change, negative = inhibition is -26.2% (inactive) and -5.68% (inactive). With `CCCCN(CC)C(=O)c1ccccc1Oc1ccccc1`, the activity change, negative = inhibition was -9.66% (inactive). The same measure, in the same setting: in the case of `CCOc1ccc(/C=N/NC(=O)C(C)Sc2ccccn2)cc1OCC` (stereo not given) it was -18.1% (inactive). Still for that read-out and setting: to `Cc1scc(C(=O)NNC(=S)NCc2ccccc2)c1C` belongs -7.44% (inactive); to `COC(=O)c1c(NC(=O)CN2C(=O)NC(CCc3ccccc3)C2=O)sc2c1CCCCC2` (stereo not given), -23.3% (inactive); to `CNC(=O)/C(C#N)=C/c1c(F)cccc1Cl`, -9.42% (inactive).

Turning to `COc1ccc(/C=C/C(=O)c2ccc(NS(=O)(=O)c3ccc(C)cc3)cc2)cc1O`, the activity change, negative = inhibition is -19.9% (inactive). Same read-out and setting: in the case of `O=C1c2cccc3cc(Br)cc(c23)C(=O)N1Nc1ccccc1` it was -5.3% (inactive). Turning to `COc1ccccc1N1CCN(C(=O)c2cc(-c3ccc(Cl)c(Cl)c3)on2)CC1`, the activity change, negative = inhibition is -13.7% (inactive).

`Cc1ccc(C(c2nnnn2CS(=O)(=O)c2ccc(C)cc2)N2CCC(C(N)=O)CC2)cc1` (stereo not given): the activity change, negative = inhibition is -7.21% (inactive).

Turning to `NS(=O)(=O)c1ccc(NC(=O)COC(=O)C2(c3ccc(F)cc3)CCCC2)cc1`, the activity change, negative = inhibition is -17% (inactive). As to `Cc1ccc(F)cc1NC(=O)c1ccc2c(c1)OCO2`, the Potency is 20 µM (active).

On to `Cc1ccc(CNC(=O)c2ccccc2CCc2ccccc2)cc1`, for which the activity change, negative = inhibition was -19.3% (inactive). Still for that read-out and setting: to `Cc1ccc(C2C3=C(Nc4[nH]n(-c5ccccc5)c(=O)c42)c2ccccc2C3=O)cc1` (stereo not given) belongs -23.6% (inactive); to `CCN=C1S/C(=C\c2cc(Br)ccc2OCC(=O)OCC)C(=O)N1CC`, 51.2% (inactive); to `COC(=O)c1ccc(C(=O)OC)c(NC(=S)N2CCN(c3ccc(F)cc3)CC2)c1`, -14.5% (inactive). Regarding `CC(C)(C)C1CCc2c(sc3nc(SCC(N)=O)nc(N)c23)C1` (stereo not given), the Potency was 28.2 µM (active). Consider `CC(=O)[C@H](C(c1ccccc1)N1CCOCC1)N1CCOCC1` (stereo not given in full), for which the activity change, negative = inhibition was -6.44% (inactive). Turning to `CCOC(=O)c1c(C)[nH]c(C)c1C(=O)CSc1nc(N)cc(N)n1`, the activity change, negative = inhibition was -1% (inactive). Same read-out and setting: in the case of `Cc1cccc(NC(=O)CSc2nnc(NC(=O)CN3CCOCC3)s2)c1` it was -8.48% (inactive). Still for that read-out and setting: in the case of `Cc1ccc(N(Cc2cc3ccccc3[nH]c2=O)C(=O)c2cccs2)cc1` it was -11% (inactive). On to `CC1CCCCN1S(=O)(=O)c1ccc(S(=O)(=O)N(CC(=O)Nc2ccccc2)Cc2cccs2)cc1` (stereo not given), for which the activity change, negative = inhibition was -10.3% (inactive).

As for `Cn1c(=NC(=O)CSCC(=O)N2CCCCC2)sc2ccccc21`, the Potency was 22.4 µM (active). For `CCOC(=O)c1c(C)[nH]c(C(=O)COc2ccc3c(c2)OCO3)c1C`, the activity change, negative = inhibition is -6.28% (inactive). The same measure, in the same setting: in the case of `C[N+]1(CC(O)COc2ccccc2)CCN(C(=O)c2ccc([N+](=O)[O-])cc2)CC1` (stereo not given) it was -8.27% (inactive). The same measure, in the same setting: to `O=c1cc(CSc2ccccn2)nc(N2CCN(c3ccccc3)CC2)[nH]1` belongs -4.21% (inactive). Take `COc1cc(C(=O)NC(=S)NCc2ccco2)cc(OC)c1OC`: the activity change, negative = inhibition was -21.9% (inactive). Same read-out and setting: to `CCCCOC(=O)Cn1c(=N)n(CCN(CC)CC)c2ccccc21` belongs -7.8% (inactive).

Consider `O=c1[nH]c(-c2cccs2)nc2ccccc12`, for which the Potency was 15.8 µM (active).

For `CCOc1ccc2nc(SC(CC)C(=O)Nc3cc(C)on3)sc2c1` (stereo not given), the activity change, negative = inhibition is 0.253% (inactive).

As for `Oc1ccc(Br)cc1C=Nc1ccc2[nH]ncc2c1`, the activity change, negative = inhibition is -20.6% (inactive). Take `c1coc(-c2nc3nc4ccccc4n3nc2-c2ccco2)c1`: the activity change, negative = inhibition was -14.3% (inactive). Same read-out and setting: in the case of `CN(C)c1ccc(-n2cccc2/C=N/n2cnnc2)cc1` it was -4.13% (inactive); in that of `O=c1onc(-c2cccs2)n1Cc1ccccc1`, -5.59% (inactive); in that of `COc1ccc(C(=O)CSc2n[nH]c(N)n2)cc1`, -10.7% (inactive).

In the case of `Cc1ccc(-n2c(Cc3cccs3)nnc2SCC(=O)OC(C)C)cc1`, the activity change, negative = inhibition is -15.1% (inactive). Turning to `CCOC(=O)CC(NC(=O)C1c2ccccc2Oc2ccccc21)c1ccc(C)cc1` (stereo not given), the activity change, negative = inhibition is 6.16% (inactive). Still for that read-out and setting: to `NS(=O)(=O)c1ccc(CNC(=O)c2ccc(Cl)cc2[N+](=O)[O-])cc1` belongs -16.4% (inactive).

As for `C=C(C(C)=O)C(O)c1ccc([N+](=O)[O-])cc1` (stereo not given), the activity change, negative = inhibition was -15.8% (inactive). On to `CC(C)=C1SC(N2CCN(c3cccc(C)c3)CC2)=NC1=O`, for which the activity change, negative = inhibition was -16.6% (inactive). As for `Cc1cc(C=O)c(C)n1-c1ccc(NC2CCCCC2)c([N+](=O)[O-])c1`, the Potency was 7.94 µM (active). As for `COc1ccc(C(C[N+](=O)[O-])n2nc(C)cc2C)cc1` (stereo not given), the Potency is 31.6 µM (active). In the case of `CCCOc1ccc(NC(=O)CC2C(=O)N(C)C(=S)N2Cc2ccc3c(c2)OCO3)cc1` (stereo not given), the activity change, negative = inhibition was -0.216% (inactive).

Consider `O=C(c1ccc2c(c1)OCO2)N1CCOCC1`, for which the Potency is 14.1 µM (active). Consider `O=C(C1CC1)N1CCN=C1SCc1ccc(Cl)cc1`, for which the activity change, negative = inhibition is -17.7% (inactive). The same measure, in the same setting: in the case of `COc1cc(SC)ccc1C(=O)NCCOc1ccccc1Cl` it was -18.8% (inactive). Turning to `CCOc1cc(C(=O)OCC(=O)Nc2cccc(C)c2)ccc1OCC(=O)N1CCOCC1`, the activity change, negative = inhibition was -18.5% (inactive).
